From PubChem BioAssay (EPA / NIEHS)
The source made the active and inactive calls. The calls were made as follows: active = hit-call score of the fitted dose curve at least 0.9, where 1 is the maximum; inactive = score below 0.9.

Key:
[1] = target: Transcription factor E2F1 (Homo sapiens) (UniProt Q01094); test: ATG_E2F_CIS: Attagene CIS-FACTORIAL HepG2 Assay for human E2F Transcription Factor 1 (AID 2282935); conditions: HepG2 Attagene cis-reporter, E2F reporter RNA transcripts; actives raise or lower the signal
In short: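 Gain or loss of reporter transcript, fitted against DMSO, reflects E2F1-driven transcription. Transiently transfected HepG2 dosed 24 h before RNA isolation. Quantified by fluorescent RT-PCR products separated by capillary electrophoresis.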

[2] = ATG_E_Box_CIS: Attagene CIS-FACTORIAL HepG2 Assay for human Enhancer Box (E-box) (AID 2282936); conditions: HepG2 E-box cis-reporter transcription, actives raise or lower the signal
In short: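 E-box-driven reporter transcripts measured in transiently transfected HepG2 after 24 h exposure: RNA reverse-transcribed, PCR-amplified, fluorescently labelled, digested and resolved by capillary electrophoresis. Gain or loss relative to DMSO.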

[3] = ATG_M_61_CIS: Attagene CIS-FACTORIAL HepG2 Assay for M61 Transcription Factor (Internal Marker) (AID 2282937); conditions: HepG2 Attagene CIS-FACTORIAL M61 internal marker reporter; actives raise or lower the signal
In short: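 Transfect HepG2 with MRTUs; dose 24 h; isolate RNA; reverse-transcribe with DNase I treatment; PCR-amplify, FAM-label and cut with HpaI for 2 h at 37 C; resolve by CE. Bidirectional fitting against DMSO.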

[4] = ATG_EGR_CIS: Attagene CIS-FACTORIAL HepG2 Assay for human Early Growth Response 1 (EGR1) (AID 2282938); conditions: HepG2 Attagene CIS-FACTORIAL EGR reporter mRNA; actives raise or lower the signal
In short: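 After a 24 h treatment of transiently transfected HepG2 cells, total RNA was reverse-transcribed and reporter sequences PCR-amplified, labelled and run on capillary electrophoresis. Reporters sit under cis-regulatory promoters sensing endogenous factors.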

[5] = ATG_M_19_CIS: Attagene CIS-FACTORIAL HepG2 Assay for M19 Transcription Factor (Internal Marker) (AID 2282939); conditions: HepG2 Attagene CIS-FACTORIAL M19 internal marker reporter; actives raise or lower the signal
In short: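 Transfect HepG2 with MRTU reporter library → dose chemical, 24 h → isolate total RNA, reverse-transcribe with oligo(dT) → PCR, 6-FAM label, HpaI cut (2 h, 37 C) → capillary electrophoresis. Bidirectional fit vs DMSO.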

[6] = ATG_ERE_CIS: Attagene CIS-FACTORIAL HepG2 Assay for Estrogen Response Element (ERE) (AID 2282940); conditions: HepG2 ERE cis-reporter, Attagene RNA transcript; actives raise or lower the signal
In short: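 Transient MRTU transfection of human HepG2; cis-element promoters; 24 h dosing; total RNA → RT (oligo dT) → PCR → 6-FAM primer extension → HpaI digest → CE fluorescence. Bidirectional fit, DMSO baseline.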

[7] = ATG_Ets_CIS: Attagene CIS-FACTORIAL HepG2 Assay for human Erythroblast Transformation Specific (ETS) (AID 2282941); conditions: HepG2 ETS cis-reporter transcription, actives raise or lower the signal
In short: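 Cis-regulated reporter mRNA induction in HepG2 (transient transfection), 24 h exposure, RT-PCR plus capillary electrophoresis detection; DMSO serves as negative control and baseline.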

[8] = target: Hepatocyte nuclear factor 3-beta (Homo sapiens) (UniProt Q9Y261); test: ATG_FoxA2_CIS: Attagene CIS-FACTORIAL HepG2 Assay for human Forkhead box A2 (FOXA2) (AID 2282942); conditions: HepG2 cis-reporter transcription factor activity, 24 h; actives raise or lower the signal
In short: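 24 h dosing of HepG2 bearing cis-reporter constructs; mRNA readout by RT-PCR/CE fluorescence; bidirectional fit, DMSO baseline.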

[9] = ATG_FoxO_CIS: Attagene CIS-FACTORIAL HepG2 Assay for human Forkhead box O (FoxO) (AID 2282943); conditions: HepG2 Attagene cis-reporter, FoxO element, mRNA; actives raise or lower the signal
In short: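 Endogenous transcription factor activity read from multiplexed cis-promoter reporter transcripts in transiently transfected HepG2, 24 h after dosing. Reporter RNA measured via RT-PCR plus capillary electrophoresis of FAM-labeled products; gain or loss relative to DMSO.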

[10] = ATG_GATA_CIS: Attagene CIS-FACTORIAL HepG2 Assay for human GATA Binding Protein (AID 2282944); conditions: HepG2 GATA cis-element reporter, Attagene multiplex mRNA; actives raise or lower the signal
In short: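 Transient MRTU transfection, HepG2, 24 h compound exposure. Total RNA → oligo(dT) RT → PCR → 6-FAM primer extension → HpaI cut → CE. Bidirectional fit vs DMSO.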

[11] = ATG_GLI_CIS: Attagene CIS-FACTORIAL HepG2 Assay for human Zinc Finger Protein GLI1 (AID 2282945); conditions: HepG2, Attagene cis-factorial reporter mRNA, GLI element; actives raise or lower the signal
In short: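 Bidirectional curve fits relative to DMSO, using reporter mRNA levels from RT-PCR plus capillary electrophoresis. Cells were HepG2 transiently carrying cis-regulated reporter constructs, harvested 24 h after dosing.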

[12] = target: Bile acid receptor (Homo sapiens) (UniProt Q96RI1); test: ATG_IR1_CIS: Attagene CIS-FACTORIAL HepG2 Assay for human Nuclear Receptor Subfamily 1 Group H Member 4 (NR1H4), IR1 submotif (AID 2282946); conditions: IR1 reporter transcription, actives raise or lower the signal
In short: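 HepG2 cells transiently transfected with multiplexed cis-element reporter units read endogenous transcription factor activity. After 24 h compound exposure, reporter mRNA was quantified by RT-PCR, fluorescent labelling, HpaI digestion and capillary electrophoresis; bidirectional fitting versus DMSO baseline.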

[13] = ATG_GRE_CIS: Attagene CIS-FACTORIAL HepG2 Assay for human Glucocorticoid Response Elements (GRE) (AID 2282947); conditions: HepG2 GRE cis-reporter, Attagene multiplex mRNA; actives raise or lower the signal
In short: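 Reporter transcripts read by RT-PCR with capillary electrophoresis fluorescence after a 24 h chemical exposure of HepG2 cells transiently transfected with multiple cis-element reporter units. Gain or loss fitted against DMSO.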

[14] = ATG_ISRE_CIS: Attagene CIS-FACTORIAL HepG2 Assay for human Interferon Regulatory Factor 1 (IRF1) binding to an Interferon-Stimulated Response Element (ISRE) (AID 2282948); conditions: HepG2 ISRE cis-reporter (Attagene), mRNA transcription readout; actives raise or lower the signal
In short: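 Multiplexed mRNA reporter readout in human liver HepG2 cells: cis-element-driven reporters transfected, compound added for 24 h, transcripts amplified, fluorescently labelled and sized by capillary electrophoresis; curve fitting bidirectional against DMSO.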

[15] = ATG_M_32_CIS: Attagene CIS-FACTORIAL HepG2 Assay for M32 Transcription Factor (Internal Marker) (AID 2282949); conditions: HepG2 Attagene cis-factorial M32 reporter, mRNA; actives raise or lower the signal;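 also: background control marker of the multiplexed CIS panel rather than a real target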
In short: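 HepG2 transfectants (cis-regulated reporter transcription units) dosed 24 h. Reporter mRNA by RT-PCR plus CE, analysed as gain or loss relative to DMSO.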

[16] = ATG_M_06_CIS: Attagene CIS-FACTORIAL HepG2 Assay for M06 Transcription Factor (Internal Marker) (AID 2282950); conditions: HepG2 Attagene CIS-FACTORIAL M06 internal marker reporter; actives raise or lower the signal
In short: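 Read-out is fluorescence of labelled reporter cDNA fragments resolved by capillary electrophoresis after RT-PCR. Cells: HepG2 carrying transfected cis-promoter reporter units, treated 24 h. Gain or loss of signal fitted relative to DMSO.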

[17] = target: Hypoxia-inducible factor 1-alpha (Homo sapiens) (UniProt Q16665); test: ATG_HIF1a_CIS: Attagene CIS-FACTORIAL HepG2 Assay for human Hypoxia Inducible Factor 1 (HIF1A) (AID 2282951); conditions: HepG2 Attagene cis-factorial HIF1a reporter transcription; actives raise or lower the signal
In short: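 After 24 h chemical exposure of reporter-transfected HepG2 cells, reporter cDNA was PCR-amplified, labelled by 6-FAM primer extension (2 min 95 C, 20 s 68 C, 10 min 72 C), HpaI-cut (2 h, 37 C) and analysed by CE.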

[18] = target: Hepatocyte nuclear factor 6 (Homo sapiens) (UniProt Q9UBC0); test: ATG_HNF6_CIS: Attagene CIS-FACTORIAL HepG2 Assay for human Hepatocyte Nuclear Factor 6 (HNF6) (AID 2282952); conditions: HepG2 Attagene cis-factorial HNF6 reporter transcription; actives raise or lower the signal
In short: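 Using cis-element reporters in HepG2 liver cells, the assay tracks endogenous factor-driven transcription 24 h post-dosing. Signal comes from 6-FAM-labelled, HpaI-digested RT-PCR fragments, with gain or loss scored against DMSO.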

[19] = target: Heat shock factor protein 1 (Homo sapiens) (UniProt Q00613); test: ATG_HSE_CIS: Attagene CIS-FACTORIAL HepG2 Assay for human Heat Shock Transcription Factor 1 (HSE) (AID 2282953); conditions: HepG2 HSE cis-reporter, Attagene RNA transcription; actives raise or lower the signal
In short: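 HepG2, transient MRTU transfection, cis-promoter reporters (endogenous TF activity). 24 h compound. RNA → oligo(dT) RT → PCR → 6-FAM primer extension → HpaI cut → CE. Bidirectional fit vs DMSO.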

[20] = ATG_MRE_CIS: Attagene CIS-FACTORIAL HepG2 Assay for human Metal Responsive Element (MRE) (AID 2282954); conditions: HepG2 MRE cis-reporter transcription, Attagene multiplex; actives raise or lower the signal
In short: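 Endogenous MRE-dependent transcription read as reporter mRNA in transiently transfected human HepG2 cells at 24 h. RNA reverse-transcribed, PCR-amplified, labelled and resolved by capillary electrophoresis; gain or loss relative to DMSO.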

Measured: AC50

Sequence of Hypoxia-inducible factor 1-alpha (Homo sapiens) (Q16665 whole entry, looked up): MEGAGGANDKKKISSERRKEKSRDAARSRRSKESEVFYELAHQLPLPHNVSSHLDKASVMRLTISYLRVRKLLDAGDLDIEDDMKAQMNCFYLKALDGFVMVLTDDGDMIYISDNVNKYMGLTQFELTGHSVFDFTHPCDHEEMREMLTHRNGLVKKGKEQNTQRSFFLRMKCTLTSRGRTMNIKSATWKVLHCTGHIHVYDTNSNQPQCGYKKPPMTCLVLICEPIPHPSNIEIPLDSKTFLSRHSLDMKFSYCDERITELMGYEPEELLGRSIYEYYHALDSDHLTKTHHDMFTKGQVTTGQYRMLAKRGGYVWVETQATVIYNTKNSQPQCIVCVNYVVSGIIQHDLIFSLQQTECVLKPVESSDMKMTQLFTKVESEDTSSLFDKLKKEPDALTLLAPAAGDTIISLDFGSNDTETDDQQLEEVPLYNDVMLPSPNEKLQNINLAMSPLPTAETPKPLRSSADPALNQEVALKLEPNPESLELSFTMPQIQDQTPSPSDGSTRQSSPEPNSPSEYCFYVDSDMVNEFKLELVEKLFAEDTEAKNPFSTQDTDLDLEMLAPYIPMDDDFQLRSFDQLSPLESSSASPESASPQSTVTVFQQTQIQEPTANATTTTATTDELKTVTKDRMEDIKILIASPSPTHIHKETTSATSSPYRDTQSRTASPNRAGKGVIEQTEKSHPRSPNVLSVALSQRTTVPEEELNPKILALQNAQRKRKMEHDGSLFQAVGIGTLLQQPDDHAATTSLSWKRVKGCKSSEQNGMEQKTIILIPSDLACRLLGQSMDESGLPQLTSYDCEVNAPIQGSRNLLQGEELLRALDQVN
Sequence of Hepatocyte nuclear factor 6 (Homo sapiens) (Q9UBC0 whole entry, looked up, the tested form may be a part): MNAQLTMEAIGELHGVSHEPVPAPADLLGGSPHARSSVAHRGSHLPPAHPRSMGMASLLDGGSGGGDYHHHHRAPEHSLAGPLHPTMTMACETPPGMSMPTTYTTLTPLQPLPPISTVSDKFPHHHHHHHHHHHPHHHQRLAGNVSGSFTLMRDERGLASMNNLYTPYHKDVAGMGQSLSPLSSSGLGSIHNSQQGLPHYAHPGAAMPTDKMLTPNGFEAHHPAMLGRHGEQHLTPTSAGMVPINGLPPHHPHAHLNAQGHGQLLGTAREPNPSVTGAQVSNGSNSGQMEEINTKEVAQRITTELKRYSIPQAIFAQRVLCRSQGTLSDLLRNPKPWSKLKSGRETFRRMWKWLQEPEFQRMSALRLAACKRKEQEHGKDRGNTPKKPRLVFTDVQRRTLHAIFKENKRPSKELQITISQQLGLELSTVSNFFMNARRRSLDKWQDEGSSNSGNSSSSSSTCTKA
Sequence of Bile acid receptor (Homo sapiens) (Q96RI1 whole entry, looked up): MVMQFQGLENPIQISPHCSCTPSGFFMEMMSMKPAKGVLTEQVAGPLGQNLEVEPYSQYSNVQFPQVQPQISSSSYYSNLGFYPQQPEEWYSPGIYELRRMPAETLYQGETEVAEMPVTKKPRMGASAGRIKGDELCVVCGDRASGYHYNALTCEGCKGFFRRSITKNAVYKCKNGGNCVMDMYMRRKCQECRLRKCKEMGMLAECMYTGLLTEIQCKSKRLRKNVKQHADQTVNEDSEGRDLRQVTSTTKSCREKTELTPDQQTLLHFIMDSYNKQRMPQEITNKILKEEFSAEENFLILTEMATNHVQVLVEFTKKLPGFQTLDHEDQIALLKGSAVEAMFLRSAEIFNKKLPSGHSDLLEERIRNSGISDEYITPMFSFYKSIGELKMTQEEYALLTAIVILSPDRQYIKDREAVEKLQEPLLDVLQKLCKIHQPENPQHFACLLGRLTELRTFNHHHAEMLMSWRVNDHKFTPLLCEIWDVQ
Sequence of Transcription factor E2F1 (Homo sapiens) (Q01094 whole entry, looked up): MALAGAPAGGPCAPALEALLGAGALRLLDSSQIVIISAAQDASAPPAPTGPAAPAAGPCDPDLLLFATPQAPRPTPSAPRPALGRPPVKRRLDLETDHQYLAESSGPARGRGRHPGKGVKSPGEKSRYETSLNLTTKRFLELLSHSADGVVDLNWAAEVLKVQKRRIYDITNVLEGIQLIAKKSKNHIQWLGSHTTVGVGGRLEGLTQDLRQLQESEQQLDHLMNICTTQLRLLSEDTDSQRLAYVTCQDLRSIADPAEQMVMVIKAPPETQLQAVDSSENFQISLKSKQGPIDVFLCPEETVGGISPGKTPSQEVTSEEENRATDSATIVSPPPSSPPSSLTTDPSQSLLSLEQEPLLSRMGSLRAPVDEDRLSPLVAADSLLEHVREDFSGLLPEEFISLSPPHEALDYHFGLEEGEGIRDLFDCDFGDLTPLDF
Sequence of Heat shock factor protein 1 (Homo sapiens) (Q00613 whole entry, looked up): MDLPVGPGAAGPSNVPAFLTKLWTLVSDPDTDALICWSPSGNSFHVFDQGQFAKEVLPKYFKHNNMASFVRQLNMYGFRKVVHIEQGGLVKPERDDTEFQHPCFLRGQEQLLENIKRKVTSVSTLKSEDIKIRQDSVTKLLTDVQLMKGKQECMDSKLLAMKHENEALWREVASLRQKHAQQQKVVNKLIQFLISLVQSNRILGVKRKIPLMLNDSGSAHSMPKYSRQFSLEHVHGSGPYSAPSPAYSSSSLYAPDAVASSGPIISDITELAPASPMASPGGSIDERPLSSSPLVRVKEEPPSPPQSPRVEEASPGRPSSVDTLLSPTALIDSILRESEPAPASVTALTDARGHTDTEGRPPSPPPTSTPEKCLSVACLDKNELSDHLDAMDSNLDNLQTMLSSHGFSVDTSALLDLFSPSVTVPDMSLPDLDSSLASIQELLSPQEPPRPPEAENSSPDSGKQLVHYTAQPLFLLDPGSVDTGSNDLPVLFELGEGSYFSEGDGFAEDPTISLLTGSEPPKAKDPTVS
Sequence of Hepatocyte nuclear factor 3-beta (Homo sapiens) (Q9Y261 whole entry, looked up): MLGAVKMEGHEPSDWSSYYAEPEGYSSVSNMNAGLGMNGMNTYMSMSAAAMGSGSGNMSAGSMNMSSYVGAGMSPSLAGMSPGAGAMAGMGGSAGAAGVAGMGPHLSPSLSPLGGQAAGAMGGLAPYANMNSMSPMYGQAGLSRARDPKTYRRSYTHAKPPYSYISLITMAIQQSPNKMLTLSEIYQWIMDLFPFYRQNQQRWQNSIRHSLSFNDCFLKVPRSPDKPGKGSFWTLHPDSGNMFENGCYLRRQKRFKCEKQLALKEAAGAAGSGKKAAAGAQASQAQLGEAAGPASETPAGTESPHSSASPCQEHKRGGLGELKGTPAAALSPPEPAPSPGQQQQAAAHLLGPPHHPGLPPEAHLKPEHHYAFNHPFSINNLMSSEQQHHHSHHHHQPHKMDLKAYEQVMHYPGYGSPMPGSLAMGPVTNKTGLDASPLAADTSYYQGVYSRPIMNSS

O=C(Cl)C(F)(F)C(F)(F)C(F)(F)C(F)(F)C(F)(F)C(F)(F)C(F)(F)C(F)(F)F
active: [14] 33.4 µM | [19] 49.6 µM | [20] 48 µM
inactive: all other assays above

CC/C=C\CCOC(=O)c1ccccc1
not listed: [17]
inactive: all other assays above

CC(C)OC(=O)c1ccccc1C(=O)OC(C)C
active: [6] 27.7 µM
not listed: [16]
inactive: all other assays above

CCO[Si](CCC(F)(F)C(F)(F)C(F)(F)C(F)(F)C(F)(F)C(F)(F)F)(OCC)OCC
not listed: [16] | [17]
inactive: all other assays above

COC(OC(C)=O)c1ccccc1 (stereo unspecified)
inactive: all assays above

O=C(O)C=C(C(F)(F)F)C(F)(F)F
inactive: all assays above
